Data taken from PubChem BioAssay (EPA / NIEHS).
Several values for one entry are separate records, joined by “and”; a condition that tells them apart may be missing. Equal values may be shown once. Inconclusive results are not listed. Activity calls are given as the source filed them. Rule for the calls: active = hit-call score of the fitted dose curve at least 0.9, where 1 is the maximum; inconclusive = response in the unintended direction; inactive = score below 0.9.

What follows are molecules tested against Cellular tumor antigen p53 (Homo sapiens) (UniProt P04637) (assay: TOX21_p53_BLA_p4_ratio: Tox21 HCT-116 p53 Agonism Beta-lactamase Assay, Ratio, Phase 4 (AID 2283601)).
In short: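 Signal is the blue/green (460nm/530nm) ratio of cleaved versus uncleaved CCF4-AM substrate, read after 2 h substrate loading. Cells were HCT116 carrying the p53-responsive beta-lactamase reporter, dosed 16 h at 37C, 5% CO2; CellTiter-Glo measured in parallel.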

Cellular tumor antigen p53 (Homo sapiens), sequence (P04637 whole entry, looked up): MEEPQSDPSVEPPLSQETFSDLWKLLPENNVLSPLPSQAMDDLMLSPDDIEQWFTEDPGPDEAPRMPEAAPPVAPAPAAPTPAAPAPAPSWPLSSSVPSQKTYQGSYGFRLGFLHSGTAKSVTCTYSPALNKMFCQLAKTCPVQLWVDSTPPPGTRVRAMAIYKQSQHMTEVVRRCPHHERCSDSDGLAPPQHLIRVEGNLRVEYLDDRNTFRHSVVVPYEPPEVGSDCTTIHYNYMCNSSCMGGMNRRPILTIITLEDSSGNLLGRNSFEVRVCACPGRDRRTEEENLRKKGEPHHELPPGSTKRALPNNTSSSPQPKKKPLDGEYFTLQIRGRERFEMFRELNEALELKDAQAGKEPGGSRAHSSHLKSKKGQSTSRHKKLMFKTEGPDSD

| Structure (SMILES) | AC50 | outcome |
| --- | --- | --- |
| Oc1c(Cl)cc(Cl)c(Cl)c1Cc1c(O)c(Cl)cc(Cl)c1Cl | 42.2 µM (active) and 43.5 µM (active) and 6.65 µM (active) | – |
| OCc1cccc(Oc2ccccc2)c1 | – | inactive |
| COc1ccccc1[N+](=O)[O-] | – | inactive |
| CC(C)CCCCCCc1ccc(OCCOCCO)cc1 | – | inactive |
| CCc1ncc(C)[nH]1 | – | inactive |
| C1=CC2C3C=CC(C3)C2C1 (centres undefined) | – | inactive |
| NC(=S)NNC(N)=S | – | inactive |
| O=CCc1ccccc1 | – | inactive |
| Cc1c(OCC(F)(F)F)ccnc1CS(=O)c1nc2ccccc2[nH]1 (centres undefined) | – | inactive |
| c1ccc(Oc2ccccc2)cc1 | – | inactive |
| CCCCC(CC)(CO)CO | – | inactive |
| C1CCOC1 | – | inactive |
| OCCOCCN1CCN(C2=Nc3ccccc3Sc3ccccc32)CC1 | – | inactive |
| C[C@@H]1CCN(C(=O)[C@H](CCCN=C(N)N)NS(=O)(=O)c2cccc3c2NC[C@H](C)C3)[C@@H](C(=O)O)C1 | – | inactive |
| C=CCCCCCCCCCC | – | inactive |
| CCCCCCCC(=O)OCC(O)CO (centres undefined) | – | inactive |
| COC(C)(C)CCO | – | inactive |
| COc1cc([C@@H]2c3cc4c(cc3[C@@H](O[C@@H]3O[C@@H]5CO[C@@H](C)O[C@H]5[C@H](O)[C@H]3O)[C@H]3COC(=O)[C@H]23)OCO4)cc(OC)c1O | 6.18 µM (active) and 1.98 µM (active) | – |
| COCCOCCOCCO | – | inactive |
| CN(C)CCOC(C)(c1ccccc1)c1ccccn1 (centres undefined) | – | inactive |

| Structure (SMILES) | AC50 | outcome |
| --- | --- | --- |
| CC(C)(C)CC(C)(C)c1ccc(OCCOCC[N+](C)(C)Cc2ccccc2)cc1 | 70.9 µM (active) and 42.1 µM (active) | – |
| COc1ccc(CCN2CCC(Nc3nc4ccccc4n3Cc3ccc(F)cc3)CC2)cc1 | 32.5 µM (active) and 43.3 µM (active) | – |
| O=CN1CCOCC1 | – | inactive |
| CCCCCCCCCCCCCCCC(=O)OC/C=C(C)/C=C/C=C(C)/C=C/C1=C(C)CCCC1(C)C | – | inactive |
| COC(=O)Nc1ccc(Cl)c(Cl)c1 | – | inactive |
| Cc1cc(CCC(=O)OCCOCCOCCOC(=O)CCc2cc(C)c(O)c(C(C)(C)C)c2)cc(C(C)(C)C)c1O | – | inactive |
| O=C1NC2NC(=O)NC2N1 (centres undefined) | – | inactive |
| CSc1c(Cl)c(Cl)c(Cl)c(Cl)c1Cl | – | inactive |
| COC(CC(C)CCCC(C)(C)O)OC (centres undefined) | – | inactive |
| C=CCCC(=O)/C=C/C1C(C)=CCCC1(C)C (centres undefined) | – | inactive |
| CN(C)C(=O)Nc1ccc(Oc2ccc(Cl)cc2)cc1 | – | inactive |
| Nc1c(Cl)cc(Cl)cc1[N+](=O)[O-] | – | inactive |
| CN(C)CCOc1ccc(/C(=C(/CCCl)c2ccccc2)c2ccccc2)cc1 | 72.9 µM (active) and 39 µM (active) | – |
| CCC(C)c1cc([N+](=O)[O-])cc([N+](=O)[O-])c1OC(=O)OC(C)C (centres undefined) | – | inactive |
| Cc1ccc(S(N)(=O)=O)cc1 | – | inactive |
| Nc1ccc(NCCO)c([N+](=O)[O-])c1 | – | inactive |
| CCCCC(CC)C(=O)OC(C)C (centres undefined) | – | inactive |
| Cc1cccc(Nc2ccccc2)c1 | – | inactive |
| CCCCCCC(CO)CCCC (centres undefined) | – | inactive |
